G9a inh: qHTS Assay for Inhibitors of Histone Lysine Methyltransferase G9a | Potency, µM (series often up to 102 µM), without a hit: top-dose activity, negative = inhibition, actives largely listed as inhibitors | 350,000 compounds, 8.8% hits | G9a H3K9 monomethylation, AlphaScreen, 2 h | Histone-lysine N-methyltransferase EHMT2 (Homo sapiens), Q96KQ7 | AID 504332, 2011; also: % is scaled to controls: 0 for no effect and ±100 for the full control effect; nearly all actives have a fitted effect of over 75% in size
Target sequence (Q96KQ7 913-1193 limits assumed): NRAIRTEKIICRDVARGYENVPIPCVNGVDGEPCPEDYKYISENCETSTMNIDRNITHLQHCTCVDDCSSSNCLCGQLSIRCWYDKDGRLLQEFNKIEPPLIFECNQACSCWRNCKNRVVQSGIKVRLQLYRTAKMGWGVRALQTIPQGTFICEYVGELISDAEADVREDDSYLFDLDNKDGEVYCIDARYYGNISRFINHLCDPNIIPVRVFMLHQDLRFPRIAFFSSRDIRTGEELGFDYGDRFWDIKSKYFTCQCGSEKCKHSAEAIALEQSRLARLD
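G9a (20 nM) preincubated 15 min RT with compounds, then 500 nM biotinylated H3K9 peptide and 20 uM SAM added; 2 h RT reaction. Monomethyl-H3K9 product detected by AlphaScreen with anti-H3K9me1 antibody, streptavidin donor and anti-rabbit IgG acceptor beads.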
BAZ2B inh: qHTS Assay for Inhibitors of BAZ2B. 360,000 compounds, 4.4% hits. Bromodomain adjacent to zinc finger domain protein 2B (Homo sapiens), Q9UIF8. Potency, µM (doses to about 114 µM), inactives show at the top dose activity change, negative = inhibition, hits mostly inhibitors. AlphaScreen BAZ2B-H3K14Ac peptide displacement; also: % is scaled to controls: 0 for no effect and ±100 for the full control effect; nearly all actives have a fitted effect of over 60% in size
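Inhibition is scored as reduced AlphaScreen emission. The BAZ2B/b-H3(5-23)K14Ac complex (50 nM each) in PBS pH 7.4, 0.01% Tween-20 meets compound (up to 110 uM) for 30 min at RT before bead addition.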
JMJD2A Tudor inh: qHTS Assay for Inhibitors of JMJD2A-Tudor Domain; Lysine-specific demethylase 4A (Homo sapiens), O75164; AlphaScreen JMJD2A-Tudor / H3K4me3 peptide binding; Potency, µM (highest dose often 114 µM), for the others: at the highest dose activity change, negative = inhibition, actives largely listed as inhibitors; 390,000 compounds, 4.4% hits; also: % is scaled to controls: 0 for no effect and ±100 for the full control effect; nearly all actives have a fitted effect of over 50% in size
Sfp PPTase inh: qHTS Assay for Inhibitors of Bacillus subtilis Sfp phosphopantetheinyl transferase (PPTase); Potency, µM, for the others: largest response in the series, negative = inhibition, hits mostly inhibitors; 310,000 compounds, 3.5% hits; AID 1490, 2009; Biochemical Sfp PPTase activity, qHTS; 4'-phosphopantetheinyl transferase ffp (Bacillus subtilis), Q9F4F7;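 also: the enzyme is Sfp with the accession as filed and its product quenches rhodamine fluorescence; 0% = enzyme reaction without inhibitor and -100% = no enzyme wells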
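Fluorescence-quenching assay: 15 nM Sfp-PPTase preincubated 15 min at room temperature with compound, then 5 uM rhodamine-CoA and 12.5 uM BHQ-2-labelled YbbR peptide added. Fluorescence (ex 525/em 598 nm) read at start and after 30 min; difference gives rate.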
L3MBTL1 inh: qHTS Assay for the Inhibitors of L3MBTL1 | Lethal(3)malignant brain tumor-like protein 1 (Homo sapiens), Q9Y468 | AlphaScreen L3MBTL1–H3K9me1 peptide binding | Potency, µM (series often up to 57.1 µM), without a hit: at the highest dose activity, negative = inhibition, hits mostly inhibitors | 230,000 compounds, 0.66% hits; also: % is scaled to controls: 0 for no effect and ±100 for the full control effect; nearly all actives have a fitted effect of over 60% in size
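AlphaScreen proximity signal between nickel-chelate acceptor and streptavidin donor beads (final 10 ug/mL) reports binding of 50 nM L3MBTL1 to 75 nM biotin-H3 K9me1 peptide; complex incubated with compounds 30 min at room temperature; cefsulodin titration as control.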
HP1b binding inh: HTS for Inhibitors of HP1-beta Chromodomain Interactions with Methylated Histone Tails; AlphaScreen HP1-beta / biotin-H3K9me3 peptide binding; Potency, µM (highest dose often 114 µM), for inactives: at the top dose activity change, negative = inhibition, hits mostly inhibitors; 390,000 compounds, 0.56% hits; Chromobox protein homolog 1 (Homo sapiens), P83916; also: nearly all actives have a fitted effect of over 70% in size
Target sequence (P83916 whole entry, looked up): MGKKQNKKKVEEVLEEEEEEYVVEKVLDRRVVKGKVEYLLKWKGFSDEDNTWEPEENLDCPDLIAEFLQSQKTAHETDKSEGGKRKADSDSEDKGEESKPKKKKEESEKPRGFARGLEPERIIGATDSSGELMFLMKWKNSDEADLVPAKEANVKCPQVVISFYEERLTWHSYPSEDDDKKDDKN
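HP1-beta protein (50 nM final) preincubated 30 min at room temperature with biotinylated H3(1-18)K9me3 peptide (50 nM) in PBS pH 7.4, 0.01% Tween-20, then compound added for 30 min. AlphaScreen streptavidin donor/nickel chelate acceptor beads (10 ug/mL final), 30 min dark, luminescence read.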
* marks the source's active call; other numbers are inactive results; ? = inconclusive; . = no result shown; [ ] = another dose, or the depositor's remark. Rows were chosen to be rich in hits. Some 12% of all compounds tested hit in one or more screens of this group. Calls follow the shape of the dose curve; as a rule, active = well fitted curve in the direction sought with a large enough effect; inconclusive = small, poorly fitted or top-dose-only effect, or another doubt; inactive = no such curve, though single readings can be large; an effect the other way counts as inactive or inconclusive. Potency is read from the fitted curve at half-maximal effect.

SMILES	G9a inh	BAZ2B inh	JMJD2A Tudor inh	Sfp PPTase inh	L3MBTL1 inh	HP1b binding inh
COc1ccc(C2Nc3ccccc3C(=O)N2Cc2ccccc2)cc1COc1ccc([N+](=O)[O-])cc1 (configuration not stated)	.	.	-17%[57.1 µM]	.	.	7%[57 µM]
COc1ccc(CNc2ncnc3nc[nH]c23)cc1	.	.	-11%	.	.	56%
Cc1cc(Cl)ccc1NC(=O)CN1C(=O)NC2(CCCC2)C1=O	15%	-17%	-6%	12%	.	-9%
CC(=O)CSc1nc(-c2ccccc2)[nH]c1S(=O)(=O)c1ccc(C)cc1	-7%[59 µM]	-20%	-9%	.	.	38%
COc1ccc(C(=O)c2oc3ccccc3c2NC(=O)c2nc(SC)ncc2Cl)cc1Cl	10%[59 µM]	-1%	-21%	.	.	0%
C=CCC(C)(NCc1ccccc1)c1ccco1 (configuration not stated)	13µM*	50µM*	2µM*	-5%	4%	?
CCC(CC)C1C(C#N)=C(N)SC(N)=C1C#N	?	-2%	?	10%	-15%	55%
Cc1ccc(C2=NN(C(=O)CCl)C(c3cccs3)C2)o1 (configuration not stated)	13µM*	-10%	-13%	50µM*	16%	24%
O=C(CSc1ccccc1C(=O)O)c1ccc([N+](=O)[O-])cc1	20µM*	?	20µM*	-94%	.	?
C#CCOCCOCCOCCNc1nc(N2CCN(C(=O)CCCCCCCCCCNC(=O)Cn3cc(CCCCCN)nn3)CC2)nc(N2CCN(C(=O)CCCCCCCCCCNC(=O)[C@@H]([C@H](C)O)n3cc(C)nn3)CC2)n1	23%[2.33 µM]	?	79µM*	.	8%	?
O=S(=O)(Nc1nc2n(n1)C(c1ccccc1)C=C(c1ccc(Cl)cc1)N2)c1ccccc1 (configuration not stated)	?	79µM*	-5%	.	.	55%
COc1c(O)c(=O)n2c3ccccc3c3ccnc1c32	?	10%	?	.	-5%	-10%
COc1ccccc1CN1CCNC(=O)C1CC(=O)N(C)Cc1nc(C)cs1 (configuration not stated)	50µM*	-5%	-8%	-6%	.	44%
Fc1ccc(OCCCCN2CCOCC2)cc1	-6%[59 µM]	-11%	-5%	-1%	.	23%
CCN1CCN(c2oc(-c3ccccc3)nc2S(=O)(=O)c2ccc(C)cc2)CC1	40µM*	50µM*	?	.	-1%	-20%
O=C(c1ccc(S(=O)(=O)N2CCC(c3nc4ccccc4[nH]3)CC2)cc1)N1CCOCC1	7.9µM*	?	28µM*	50µM*	0%	-12%
COc1ccccc1N1CCN(/N=C/c2ccc([N+](=O)[O-])cc2)CC1	18µM*	18µM*	28µM*	3%	2%	?
Cc1nc2ccccn2c1C(=O)N/N=C/c1ccc(CNC(=O)C(=O)Nc2ccccc2)o1	8%[59 µM]	-24%	-24%	5%	-19%	14%
CCc1cc2c(-c3ccccc3)cc(=O)oc2cc1OCC(C)=O	24%[0.501 µM]	9%	-1%	2%	-4%[2.29 µM]	62%
CCC1=NN2C(=N)/C(=C/c3c(C)nn(-c4ccccc4)c3Cl)C(=O)N=C2S1	-12%	-6%	-18%	-2%	-6%	16%
CC(=O)N1c2ccccc2C(=O)C1N1CCCCC1 (configuration not stated)	50µM*	4%	-8%	5%	-2%	45%
O=C(O)c1cccc(NC2=Nc3cccc4cccc2c34)c1	?	-3%	-10%	20%	-2%	17%
O=C(COC(=O)c1ccc(S(=O)(=O)NCc2ccco2)cc1)Nc1ccccc1	?	10%	-6%	.	-7%	15%
OB(O)c1csc2ccccc12	.	.	3%	6%	.	10%
O=C(C1=C[C@@H]2[C@H]3C(=O)N(c4ccccc4Cl)C(=O)[C@H]3[C@@H](C(=O)c3ccc(Cl)cc3)N2C=C1)c1ccccc1	8.9µM*	-39%	.	-6%	-7%	.
SMILES	G9a inh	BAZ2B inh	JMJD2A Tudor inh	Sfp PPTase inh	L3MBTL1 inh	HP1b binding inh
CN(CCCC(=O)O)c1ccc(N=Nc2ccc([N+](=O)[O-])cc2)cc1	.	.	22µM*	.	.	11µM*
CCCCSc1nnc2c(n1)OC(c1ccc(Br)s1)N(C(C)=O)c1ccccc1-2 (configuration not stated)	10µM*	?	?	.	.	16%
COc1ccccc1C(=O)NC(CCSC)C(=O)OCC(=O)NC(=O)NCc1ccco1 (configuration not stated)	-9%[59 µM]	50µM*	?	-23%	-10%	-12%
CCN(CC)c1ccc(C2C(C(=O)OCCOC)=C(C)NC3=C2C(=O)CCC3)cc1 (configuration not stated)	4.5µM*	-9%	-35%	-3%	-3%	46%
CC1=C(c2ccc(C)cc2)S(=O)(=O)NC1=NCc1cccc(F)c1	-44%[59 µM]	?	-27%	.	.	9%
COc1cc(O)c(C(CCN2CCCC(C)C2)c2ccc3c(c2)OCO3)c(OC)c1 (configuration not stated)	6%[12.7 µM]	-29%	-36%	5%	.	-19%
CCCN1C(=O)C2(c3ccccc31)c1c(oc3cc(C)c(C)cc3c1=O)C(=O)N2CCCOC (configuration not stated)	-1%[59 µM]	-1%	-23%	.	.	3%
CC(=O)C1=C(O)C(=O)N(c2cc(C(C)(C)C)on2)C1c1ccc(Br)cc1 (configuration not stated)	45µM*	-37%	?	-15%	-5%	35%
Nc1nc(CN2CCOCC2)cs1	24%[12.7 µM]	1%	22µM*	-13%	.	-6%
CC(=O)OC[C@H]1O[C@@H](O/N=C(\C)CCN2CCc3nc(-c4ccccc4)c(-c4ccccc4)cc3C2)[C@H](OC(C)=O)[C@@H](OC(C)=O)[C@H]1OC(C)=O	.	.	.	18%	.	.

Source: PubChem (National Center for Advancing Translational Sciences (NCATS))
